Source: PubChem BioAssay AID1006 (Sanford-Burnham Center for Chemical Genomics, 2008)
The whole screen tested about 200,000 compounds, of which about 3,000 (1.5%) were called active.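 The calls were made as follows: active = inhibition above about 50% when tested at 10 µM (limit read from the data); inactive = the rest.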 Shown is part of a subset that was picked to be rich in actives.

The molecules below were run against Luciferin 4-monooxygenase (Photinus pyralis) (UniProt P08659) (assay: inhibition of purified FLuc reporter enzyme – biochemical, luminescence, ATPLite, artefact control for luciferase-based inhibitor screens, primary screen (AID 1006)). Settings: ATPLite firefly luciferase biochemical luminescence, 10 min; at 10 µM; stronger effect = higher value.
Chain of Luciferin 4-monooxygenase (Photinus pyralis) (P08659 whole entry, looked up): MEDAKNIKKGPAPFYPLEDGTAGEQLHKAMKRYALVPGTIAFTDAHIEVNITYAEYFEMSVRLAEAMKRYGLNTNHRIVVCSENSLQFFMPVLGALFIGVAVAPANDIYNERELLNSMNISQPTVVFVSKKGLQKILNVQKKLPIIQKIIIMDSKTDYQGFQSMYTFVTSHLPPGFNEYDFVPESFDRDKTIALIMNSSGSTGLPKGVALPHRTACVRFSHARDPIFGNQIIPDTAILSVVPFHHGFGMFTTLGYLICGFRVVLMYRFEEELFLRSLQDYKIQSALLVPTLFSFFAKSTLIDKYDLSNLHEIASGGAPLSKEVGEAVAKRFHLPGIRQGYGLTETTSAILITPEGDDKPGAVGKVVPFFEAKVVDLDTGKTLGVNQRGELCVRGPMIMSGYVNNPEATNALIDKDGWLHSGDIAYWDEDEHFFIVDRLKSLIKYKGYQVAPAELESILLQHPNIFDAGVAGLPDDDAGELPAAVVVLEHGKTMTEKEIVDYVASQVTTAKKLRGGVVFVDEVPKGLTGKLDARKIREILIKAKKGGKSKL

Compound	inhibition
COc1cccc(OC)c1C(=O)Nc1ccc(N2CCCCC2)cc1	-8.2% (inactive)
CCN(CC)c1ccc(C(=O)N/N=C/c2ccc(N3CCOCC3)cc2)cc1	-7% (inactive)
CCCOc1ccc(C(=O)NCCc2ccccc2)cc1	70.6% (active)
Oc1ccc(N=Cc2sc3ccccc3c2Cl)cc1	65.5% (active)
Cc1nc2cc(NC(=O)NCc3ccccc3)ccc2o1	12% (inactive)
COc1ccc(C(=O)Nc2ccccc2C(=O)N/N=C/c2ccccc2OC)cc1	97.8% (active)
COc1ccc(N2CCN(C(=O)CSc3nc4cc(OC)c(OC)cc4cc3C#N)CC2)cc1	-6.5% (inactive)
Cc1ccc(-c2nc3ccccc3[nH]2)cc1N	80.7% (active)
COc1ccc(NC(=O)c2ccc(C#CC(C)(C)O)cc2)cc1	5.6% (inactive)
COc1ccc(-c2nc3cc([N+](=O)[O-])ccc3o2)cc1OC	2.5% (inactive)
COc1ccc(C(=O)NC(=S)Nc2ccc(N3CCCC3)cc2)cc1OC	-14.5% (inactive)
COC(=O)c1nc2ccccc2s1	-1.8% (inactive)
NC1=NN(c2cccc(C(=O)O)c2)C(=O)C1	-2.1% (inactive)
O=C(Oc1ccc([N+](=O)[O-])cc1)c1ccc2ccccc2n1	41.6% (inactive)
CSc1ccccc1NC(=O)CN(C)CC(=O)Nc1ccc(Cl)cc1[N+](=O)[O-]	1.5% (inactive)
CC(C)c1ccc(-c2nn[nH]n2)cc1	56.6% (active)
COc1cccc(C(=O)Nc2cccnc2)c1OC	-1.1% (inactive)
COc1ccc(Br)cc1C(=O)NC(=S)Nc1cc(-c2nc3ccccc3[nH]2)ccc1C	2.5% (inactive)
CC(C)CC(=O)NC(=S)NCc1ccccc1	-3.5% (inactive)
Cn1cnnc1SCC(=O)NNC(=O)COc1ccc(Br)cc1	3.3% (inactive)
Nc1ncc(-c2cc3ccccc3oc2=O)s1	32.1% (inactive)
Cc1c(C(=O)Nc2ccccc2)sc2nc3n(c(=O)c12)CCCCC3	-3.9% (inactive)

Compound	inhibition
CCOC(=O)c1sc(NC(=O)CSc2nc(O)c(Cc3ccccc3)c(=O)[nH]2)nc1C	72.8% (active)
Cc1cc(NC(C)C)n2c(nc3ccccc32)c1C#N	-2% (inactive)
CN(C(=O)c1ccccn1)c1nnc(-c2ccccn2)s1	55.5% (active)
Cc1ccc(Cc2nc(-c3cccc(C)c3)no2)cc1	2.3% (inactive)
Cc1ccc(Cn2ccc(NC(=O)c3cc(C(C)C)on3)n2)cc1	0% (inactive)
COc1ccc2[nH]c(=O)c(-c3noc(-c4ccc(F)cc4)n3)cc2c1	-1.9% (inactive)
CSCCC(Nc1nc2ccccc2s1)C(=O)O (stereo unspecified)	-2% (inactive)
COc1ccc(-n2ncc3c(N4CCc5ccccc54)ncnc32)cc1	41.9% (inactive)
COc1ccc(C(=O)NCc2cn3ccccc3n2)cc1	-1.1% (inactive)
O=C(O)/C=C/c1cn(-c2ccccc2)nc1-c1cccs1	18% (inactive)
CCn1cc(C(=O)Nc2cc(C)ccc2C)c(=O)c2ccc(C)nc21	-5.1% (inactive)
COc1ccc(NC(=O)CSc2nnc(-c3ccccc3F)n2C2CC2)cc1S(N)(=O)=O	1.6% (inactive)
O=C(COc1cc(Cl)c(Cl)cc1Cl)NCCc1ccccn1	4.2% (inactive)
COc1ccccc1CN(C)C(=O)C1(c2ccc(Cl)cc2)CC1	-4.2% (inactive)
Nc1c(NCCc2ccccc2)c2ccccc2oc1=O	-4% (inactive)
O=C(CN1CCc2ccccc21)NC(c1ccccc1)c1ccccc1	-10.6% (inactive)
Cc1cc(C2=NNC(=Nc3ccc(S(=O)(=O)N4CCOCC4)cc3)SC2)c(C)n1CC1CCCO1 (stereo unspecified)	-3% (inactive)
COc1ccc(C2=NN(c3nc4ccccc4s3)C(=O)C2)cc1	59.7% (active)
COc1ccc(OC)c(N=Cc2c(O)[nH]c3ccccc23)c1	0.1% (inactive)
N/C(=N\OC(=O)c1cc(-c2ccccc2)nc2ccccc12)c1ccncc1	1.6% (inactive)
CC1=NN(C(=O)c2ccc(Br)cc2)C(O)(c2ccccc2)C1 (stereo unspecified)	-3.1% (inactive)
CS(=O)(=O)c1ccc2c(c1)SC1=NC(=O)/C(=C/c3ccco3)C(=N)N12	13.2% (inactive)

Compound	inhibition
Cc1cc(C(=O)CCl)c(C)n1CC1COc2ccccc2O1 (stereo unspecified)	-0.3% (inactive)
Cc1ccc(NC(=O)c2cccs2)cc1S(=O)(=O)N(C)C	15.2% (inactive)
COc1ccc(N2C(=O)/C(=C\c3ccco3)N=C2SCC(N)=O)cc1Cl	-5.8% (inactive)
O=C(O)COc1ccc(-c2nccc(-c3cccs3)n2)cc1	77.5% (active)
COc1cc(/C=C/C(=O)OCC(=O)N2CCOCC2)ccc1OCC#N	-6% (inactive)
O=C(N/N=C/c1c(Cl)[nH]c2ccccc12)c1sc2ccccc2c1Cl	5% (inactive)
CCCOC(=O)c1[nH]c2c(c1C)C(=O)CC(c1cc(OC)c(OC)c(OC)c1)C2 (stereo unspecified)	-2.3% (inactive)
CCOC(=O)CCCNC(=O)COC(=O)/C=C/c1ccc2c(c1)OCO2	-1.4% (inactive)
O=[N+]([O-])c1cc(Br)c(O)c(/C=N/Nc2nc3ccccc3s2)c1	1.1% (inactive)
O=Cc1ccc(OCc2cn3ccccc3n2)cc1	50.3% (active)
CC(=O)N1CCN(CC(=O)Nc2ccc(SC(F)F)cc2)CC1	-4.2% (inactive)
COc1ccc(Cl)cc1NC(=O)Cn1nc(-c2ccc(C)cc2)n(C)c1=S	-5.1% (inactive)
Cc1ccc(-c2cc(N)on2)cc1	17.5% (inactive)
c1ccc(CN2CCC(N=C3NN=C(c4ccc5c(c4)OCCO5)CS3)CC2)cc1	-2.4% (inactive)
O=c1[nH]c(CCl)nc2cc(-c3ccc(Cl)cc3)sc12	93.3% (active)
Cc1cc(C)nc(NC(=O)c2cccc([N+](=O)[O-])c2)c1	0.2% (inactive)
CNC(=O)COc1ccc(S(=O)(=O)Nc2ccccc2)cc1	-6.9% (inactive)
Cc1cc(/C=C(/C#N)C(=O)Nc2ccc(Cl)cc2)c(C)n1-c1cccnc1	-3.9% (inactive)
O=C(CCNS(=O)(=O)c1ccc(Br)s1)NCc1ccccc1Cl	-3.8% (inactive)
Cc1ccc(OCCCC(=O)NC(C)c2ccccc2)c(C)c1 (stereo unspecified)	-1% (inactive)
Cn1cc(CCC(=O)N2CCCC(C(=O)c3ccc(C(C)(C)C)cc3)C2)cn1 (stereo unspecified)	1.3% (inactive)
COc1cc(/C=N/NC(=O)CCc2n[nH]c(=O)[nH]c2=O)ccc1O	-6.6% (inactive)
